Screens: PubChem, National Center for Advancing Translational Sciences (NCATS)
The list is not random: actives were taken first. Their share in the collection is about 8.7%.
BAZ2B inh = qHTS Assay for Inhibitors of BAZ2B; Bromodomain adjacent to zinc finger domain protein 2B (Homo sapiens), Q9UIF8; AlphaScreen BAZ2B-H3K14Ac peptide displacement; Potency, µM (doses to about 114 µM), hits mostly inhibitors; 360,000 tested, 4.4% active; further: nearly all actives have a fitted effect of over 60% in size
Target sequence (Q9UIF8 whole entry, looked up, the tested form may be a part): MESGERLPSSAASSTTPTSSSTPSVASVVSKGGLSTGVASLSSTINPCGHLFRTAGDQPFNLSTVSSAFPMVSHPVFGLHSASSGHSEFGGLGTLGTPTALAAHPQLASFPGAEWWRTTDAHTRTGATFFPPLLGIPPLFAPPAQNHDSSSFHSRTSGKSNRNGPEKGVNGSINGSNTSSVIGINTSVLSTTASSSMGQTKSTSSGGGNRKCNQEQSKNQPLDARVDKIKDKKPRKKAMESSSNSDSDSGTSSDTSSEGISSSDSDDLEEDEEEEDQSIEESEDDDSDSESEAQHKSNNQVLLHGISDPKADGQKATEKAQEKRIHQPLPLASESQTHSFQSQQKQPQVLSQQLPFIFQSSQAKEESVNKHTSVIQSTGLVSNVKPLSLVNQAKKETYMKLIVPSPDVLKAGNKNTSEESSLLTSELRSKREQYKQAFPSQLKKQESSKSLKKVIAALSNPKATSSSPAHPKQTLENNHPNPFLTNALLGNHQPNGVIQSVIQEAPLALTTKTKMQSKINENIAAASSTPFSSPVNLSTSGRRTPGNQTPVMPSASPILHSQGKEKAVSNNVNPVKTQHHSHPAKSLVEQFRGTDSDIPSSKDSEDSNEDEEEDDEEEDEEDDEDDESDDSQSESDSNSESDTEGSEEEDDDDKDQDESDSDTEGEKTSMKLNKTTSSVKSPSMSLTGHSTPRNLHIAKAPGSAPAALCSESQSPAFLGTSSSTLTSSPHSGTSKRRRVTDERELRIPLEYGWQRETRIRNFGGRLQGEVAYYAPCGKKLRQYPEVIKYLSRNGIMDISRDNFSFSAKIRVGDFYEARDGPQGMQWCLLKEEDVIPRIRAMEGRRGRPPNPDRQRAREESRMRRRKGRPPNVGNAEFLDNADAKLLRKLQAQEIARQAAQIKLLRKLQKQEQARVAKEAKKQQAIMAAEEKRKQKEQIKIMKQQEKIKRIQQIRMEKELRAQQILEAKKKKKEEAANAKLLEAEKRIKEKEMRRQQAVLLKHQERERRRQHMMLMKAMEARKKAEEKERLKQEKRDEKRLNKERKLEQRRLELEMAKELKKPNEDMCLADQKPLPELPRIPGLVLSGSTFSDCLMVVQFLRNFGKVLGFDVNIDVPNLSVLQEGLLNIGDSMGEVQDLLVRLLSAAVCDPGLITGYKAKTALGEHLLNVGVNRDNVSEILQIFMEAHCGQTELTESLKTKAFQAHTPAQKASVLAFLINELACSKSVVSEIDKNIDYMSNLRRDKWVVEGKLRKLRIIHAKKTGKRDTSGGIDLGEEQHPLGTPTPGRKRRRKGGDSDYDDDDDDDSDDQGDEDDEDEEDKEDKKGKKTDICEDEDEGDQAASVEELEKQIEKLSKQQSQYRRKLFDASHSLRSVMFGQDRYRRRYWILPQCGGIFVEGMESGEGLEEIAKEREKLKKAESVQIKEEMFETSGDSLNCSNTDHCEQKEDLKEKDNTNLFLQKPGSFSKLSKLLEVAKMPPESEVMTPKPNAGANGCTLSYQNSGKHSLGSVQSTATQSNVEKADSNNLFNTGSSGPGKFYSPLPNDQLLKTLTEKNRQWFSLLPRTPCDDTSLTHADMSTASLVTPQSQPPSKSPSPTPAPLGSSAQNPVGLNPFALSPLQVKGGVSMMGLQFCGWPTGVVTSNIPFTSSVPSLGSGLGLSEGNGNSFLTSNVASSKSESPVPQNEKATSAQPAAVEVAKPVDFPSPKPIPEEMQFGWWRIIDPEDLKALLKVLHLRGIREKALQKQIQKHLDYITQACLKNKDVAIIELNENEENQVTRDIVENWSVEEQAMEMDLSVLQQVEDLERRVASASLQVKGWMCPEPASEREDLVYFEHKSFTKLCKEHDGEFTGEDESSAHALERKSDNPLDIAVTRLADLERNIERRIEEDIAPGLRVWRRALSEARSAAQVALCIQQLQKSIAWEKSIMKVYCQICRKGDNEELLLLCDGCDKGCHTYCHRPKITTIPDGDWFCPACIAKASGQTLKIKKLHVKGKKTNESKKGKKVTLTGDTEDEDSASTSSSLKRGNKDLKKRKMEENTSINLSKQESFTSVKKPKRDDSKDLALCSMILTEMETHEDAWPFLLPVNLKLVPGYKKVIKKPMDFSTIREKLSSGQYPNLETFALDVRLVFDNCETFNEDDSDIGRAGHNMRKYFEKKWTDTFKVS
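BAZ2B (50 nM) with biotin-H3(5-23)K14Ac peptide (50 nM) in PBS pH 7.4, 0.01% Tween-20, preformed 30 min, then compound 30 min at room temperature; top concentration 110uM. AlphaScreen streptavidin donor/nickel chelate acceptor beads (10 ug/mL final), 20 min dark, signal read.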
ALOX12 inh = Primary qHTS assay for inhibitors of human arachidonate 12S-lipoxygenase (ALOX12): Round 2 | purified 12hLO, xylenol orange hydroperoxide absorbance | 580,000 tested, 1.1% active | Potency, µM (series often up to 108 µM), hits mostly inhibitors | Polyunsaturated fatty acid lipoxygenase ALOX12 (Homo sapiens), P18054
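Purified human 12hLO (150 nM final) in 25 mM Hepes, 0.01% Triton X-100, pH 7.0 was preincubated 15 min at room temperature with compound. Then 40 uM arachidonic acid was added, 30 min. Hydroperoxide was read by Fe-XO absorbance ratio 573/405 nm.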
JMJD2A Tudor inh = qHTS Assay for Inhibitors of JMJD2A-Tudor Domain. Potency, µM (top dose mostly 114 µM), hits mostly inhibitors. 390,000 tested, 4.4% active. AID 504339, 2011. Lysine-specific demethylase 4A (Homo sapiens), O75164. AlphaScreen JMJD2A-Tudor / H3K4me3 peptide binding; further: nearly all actives have a fitted effect of over 50% in size
G9a block = qHTS Assay for Inhibitors of Histone Lysine Methyltransferase G9a. Histone-lysine N-methyltransferase EHMT2 (Homo sapiens), Q96KQ7. G9a H3K9 monomethylation, AlphaScreen, 2 h. Potency, µM (doses to about 102 µM), actives largely listed as inhibitors. 350,000 tested, 8.8% active; further: nearly all actives have a fitted effect of over 75% in size
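Enzyme 20 nM + cpd, 15 min RT; add b-H3K9 pep 500 nM / SAM 20 uM; 2 h RT; anti-H3K9me1 Ab 0.5 ug/mL + SA donor / anti-rabbit acceptor beads 20 ug/mL each, 10 min; AlphaScreen read.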
HP1b binding inh = HTS for Inhibitors of HP1-beta Chromodomain Interactions with Methylated Histone Tails; 390,000 tested, 0.56% active; AID 540317, 2011; AlphaScreen HP1-beta / biotin-H3K9me3 peptide binding; Potency, µM (series often up to 114 µM), most hits filed as inhibitors; further: nearly all actives have a fitted effect of over 70% in size
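HP1-beta protein (50 nM final) preincubated 30 min at room temperature with biotinylated H3(1-18)K9me3 peptide (50 nM) in PBS pH 7.4, 0.01% Tween-20, then compound added for 30 min. AlphaScreen streptavidin donor/nickel chelate acceptor beads (10 ug/mL final), 30 min dark, luminescence read.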
Sfp inh = qHTS Assay for Inhibitors of Bacillus subtilis Sfp phosphopantetheinyl transferase (PPTase); 310,000 tested, 3.5% active; AID 1490, 2009; Potency, µM, hits mostly inhibitors; 4'-phosphopantetheinyl transferase ffp (Bacillus subtilis), Q9F4F7; Biochemical Sfp PPTase activity, qHTS;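 further: the enzyme is Sfp with the accession as filed and its product quenches rhodamine fluorescence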
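Sfp 15 nM + cpd, 15 min RT; start w/ rhodamine-CoA 5 uM, BHQ-2-YbbR 12.5 uM (final); 50 mM Hepes pH 7.6, 10 mM MgCl2, 0.01% NP-40, 0.01% BSA; read 525/598 nm at 0 and 30 min.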
A number is an active result; n = inactive; u = inconclusive; x = no result given; ! = a repeat was not active; [ ] = remark or other dose. The call rests on the fitted dose curve; in most records, active means well fitted curve in the direction sought with a large enough effect; inconclusive means small, poorly fitted or top-dose-only effect, or another doubt; inactive means no such curve, though single readings can be large; an effect the other way counts as inactive or inconclusive.

SMILES	BAZ2B inh	ALOX12 inh	JMJD2A Tudor inh	G9a block	HP1b binding inh	Sfp inh
COc1ccc(CNC(=O)Cc2c(C)c3cc(Cl)c(O)cc3oc2=O)cc1	x	n	x	x	x	x
COc1ccccc1CNC(=O)Cn1ccc2ccc(Cl)cc21	x	n	x	x	x	x
COc1cc2c(cc1OC)CN(c1nc(-c3cccnc3)nc3ccccc13)CC2	39.8µM	n	u	50.1µM	n	n
Cc1ccc(S(=O)(=O)NC2=C(N3CCN(c4ccccc4F)CC3)C(=O)c3ccccc3C2=O)cc1	10µM	n	8.9µM	n[0.501 µM]	14µM!	n
CCOc1ccc(CC(=O)N2[C@@H]3CC[C@H]2CC(NC(=O)c2cnc(C)cn2)C3)cc1 (stereo partly specified)	x	n	x	x	x	x
O=C(c1cc2ccccc2o1)N1CCCC2(CNS(=O)(=O)c3cccnc3O2)C1 (stereo unspecified)	x	n[6.33 µM]	x	x	x	x
COc1cccc(CCC(=O)Nc2ccc3ncnc(N4CCCC4)c3c2)c1	x	n	x	x	x	x
O=C(O)c1cc(N/N=C/c2ccc(OCc3ccccc3)cc2)ccc1Cl	u	u	n	22.4µM	n	n
Cc1ccc2cc(C#N)c(N3CCCC3)nc2c1C	n	n	n	u	n	20µM
CCC(C)Nc1nc(N)c([N+](=O)[O-])c(Nc2ccccc2OC)n1 (stereo unspecified)	u	n	u	45µM	u	n
Cn1cc(S(=O)(=O)N2CCCC(C(=O)Nc3nn(Cc4ccccc4Cl)cc3Cl)C2)cn1 (stereo unspecified)	x	n	x	x	x	x
CC(Oc1ccccc1)C(=O)NCc1ccnc(N(C)C)c1 (stereo unspecified)	x	n	x	x	x	x
COCC(C)NC(C(=O)Nc1cccc(C(C)=O)c1)c1ccccc1 (stereo unspecified)	n	n	n	n	n	n
CC1(C)SCC(C(=O)O)NC1=O (stereo unspecified)	n	n	n	n	n	n
COc1cc(/C=N/NC(=O)c2ccc3ccccc3c2)ccc1Oc1ccc([N+](=O)[O-])cn1	n	u	25µM	1.8µM	n	n
Cc1cc(C)c(NCC(=O)NNC(=O)c2cnccn2)c(C)c1	x	n	x	x	x	x
COc1ccc(Nc2nc(N)nc(CN(C)C3CCCCC3)n2)cc1	32µM	n	45µM	n	n	n
O=C(O)c1ccc2cccnc2c1O	25µM	n	10µM	x	n	20µM
S=c1nccc(-c2ccc3c(c2)CCO3)[nH]1	n	n	n	40µM	n	n
N#CC(=C=[N-])C1=C(C#N)C(c2ccccc2F)C([n+]2ccccc2)C(O)(C2CC2)N1 (stereo unspecified)	u	n	n	u	n	n
Cc1ccc(CNC(=O)Cc2ccc(-n3cccc3)cc2)cc1	n	n	n	n	n	n
CNC(=S)N/N=C(\C)c1cccc(C(F)(F)F)c1	u	22µM	n	n[0.0925 µM]	n	n
O=C(/C=C/c1cccc(OCc2ccccc2)c1)c1cccnc1	n	n	n	u	n	50.1µM
COc1ccc(CN(C)C(=O)c2cc(=O)[nH]c3ccccc23)c(OC)c1	x	n	x	x	x	x
Cn1c(=O)c2c(nc(N3CCCC3)n2C)n(C)c1=O	n	n	n	n	n	n
SMILES	BAZ2B inh	ALOX12 inh	JMJD2A Tudor inh	G9a block	HP1b binding inh	Sfp inh
CCn1ccc(C(=O)N2CC(Oc3ccc(-c4nc(-c5ccccc5)no4)cc3)C2)n1	x	n	x	x	x	x
O=S(=O)(Nc1ccc2oc(-c3ccc(Cl)cc3)nc2c1)c1ccccc1	x	n	x	x	x	x
Cc1ccc(-n2c(=S)[nH]c3c(oc4ccccc43)c2=O)cc1	n	n	n	u	n	n
Fc1ccc(Nc2c(-c3c[nH]c4ccccc34)nc3ccccn23)cc1	u	u	35µM	u	u	x
C1CCN=C(Nc2nn[nH]n2)CC1	79.4µM	u	7.94µM	u	n	n
C=CCNC(=S)NNC(=O)C(C)C	x	n	x	x	x	x
Cc1cc(C)c2cc3c(N)c(C(=O)N4CCc5ccccc5C4)sc3nc2c1	n	n	n	10µM	n	n
CC(Cc1ccccc1)NC(=O)C1CCC(C)(C(=O)O)C1(C)C (stereo unspecified)	x	n	x	x	x	x
COc1cccc(CNc2nc3ccc(C)cc3n3cnnc23)c1	n	n	n	n	n	n
Cc1csc(NC(=O)C(Cc2ccccc2)n2cccc2)n1 (stereo unspecified)	u	n	u	44.7µM	n	n
Cc1ccc(-c2nnc(SCc3nc4ccccc4[nH]3)n2Cc2ccco2)cc1	u	n	79.4µM	x	n	n
